Laboratory results as given in PubChem BioAssay AID2508 (National Center for Advancing Translational Sciences (NCATS), 2010).
Records with an inconclusive call do not appear. Calls of active or inactive are those of the source. The call rests on the fitted dose curve; in most records, active means well fitted inhibition curve with a large enough effect; inconclusive means small, poorly fitted or top-dose-only effect, or effect the other way; inactive means no such curve, though single readings can be large or run the other way.

Assay: Confirmatory Assay for General miRNAs Modulators and/or Inhibitors/Activators of miR-21
Settings: HeLa miR-21 FLuc reporter, luminescence, 48 h; series mostly up to 38.3 µM
Description: MLSCN Grant: 1 R21 NS059478-01 Assay Provider: Qihong Huang, The Wistar Institute NCGC Assay Overview: MicroRNAs (miRNAs) are endogenously encoded small (~20-25 nucleotides), nonprotein-coding RNAs that are involved in post-transcriptional repression of target messenger RNAs (mRNAs) (Le and Hannon, 2004). Estimated to be involved in the regulation of 30% of all protein-coding mRNAs (Filipowicz et al., 2008), miRNAs play a significant role in many biological processes including cellular differentiation and tissue development (Ghildiyal and Zamore, 2009).
NCGC Assay Protocol Summary: Reagents: HeLa cells stably expressing firefly luciferase (FLuc) under the control of a CMV promoter (upstream) and a miR-21 binding sequence directly downstream of the gene. These cells endogenously express miR-21. Control compounds used were compound C3 (provided by collaborator), N6-phenyladenosine (MP Biomedicals, 0215379625), and DMSO. Assay Summary: 6uL of HeLa miR-21-FLuc cells in assay buffer (DMEM, Invitrogen #21063-029; 10% FBS, HyClone #SH30071.03) were dispensed at 2000cells/well (3.3 x 10^5 cells/mL) into Greiner solid-white TC-treated 1536-well plates using a Multidrop Combi (Thermo Fisher Scientific). Plates were incubated for one hour at 37 degree Celsius, 95% humidity, 5% CO2. These assay plates were then treated with 23nL of compound or DMSO using a Kalypsys pin tool, which allows for delivery of a 24-point titration of each compound to the assay plate, with a final compound concentration ranging from approximately 40uM to 5pM. Assay plates were then incubated for 48 hours. After incubation, plates were allowed to come to RT for one hour prior to delivery of 3uL of 3X luciferase detection reagent. After a 15 minute incubation to allow for cell lysis, luciferase activity was measured using a ViewLux CCD imager (PerkinElmer), with an average exposure time of 2-12 seconds. Keywords: NIH Roadmap, MLPCN, MLSMR, qHTS, miR-21, microRNA, firefly luciferase, FLuc.

Row | SMILES | Potency
1 | Cc1nnc(SCc2nc(N)nc(Nc3ccccc3)n2)s1 | 22.5 µM (active)
2 | CN(C(=O)CSc1nnc(-c2ccccc2F)o1)C1CCCCC1 | 14.2 µM (active)
3 | O=C(CSc1nnc(-c2ccccn2)o1)Nc1cccc(Cl)c1 | 2.52 µM (active)
4 | Cc1ccccc1OCCn1cnc2c(N)ncnc21 | inactive
5 | COc1cccc(-n2nnc(-c3nc(-c4cccs4)no3)c2N)c1 | 0.895 µM (active)
6 | COc1ccc(CNc2n[nH]c(-c3ccco3)n2)cc1OC | inactive
7 | COc1ccccc1NC(=O)c1sc2nc3c(cc2c1N)CN(Cc1ccccc1)CC3 | inactive
8 | COc1ccc(NC(=O)CSc2nc(SC)ns2)c(OC)c1 | 4 µM (active)
9 | Clc1ccc(-n2ncc3c(NCc4ccccn4)ncnc32)cc1 | 4.49 µM (active)
10 | COc1ccc(-n2nnc(-c3nc(-c4cccs4)no3)c2N)cc1OC | inactive
11 | CN(C)c1ccc(CNc2nc(-c3ccco3)nn2S(C)(=O)=O)cc1 | 6.34 µM (active)
12 | CC(C)C(=O)Nc1nc2c(s1)CC(C(C)(C)C)CC2 (stereo not given) | 2.83 µM (active)
13 | Cc1cccc(-c2nnc(SCC(=O)Nc3ccc(C)c(C)c3)o2)c1 | 3.18 µM (active)
14 | Cc1cc(C)cc(NC(=O)CSc2nnc(-c3ccccc3C)o2)c1 | 5.65 µM (active)
15 | O=C(CSc1nnc(-c2ccc(O)cc2)o1)Nc1ccccc1Br | 1.79 µM (active)
16 | Nc1c(-c2nc(-c3ccccc3Cl)no2)nnn1-c1ccccc1F | 0.798 µM (active)
17 | COc1ccc(C(=O)Nc2nnc(C(C)C)s2)cc1OC | 17.9 µM (active)
18 | O=C(Nc1nnc(S(=O)(=O)N2CCCC2)s1)c1ccc(F)cc1 | inactive
19 | Cc1cc(C)cc(NC(=O)CSc2nnc(CNC(=O)c3ccco3)o2)c1 | inactive
20 | Cc1c(-c2nnc(SCC(=O)Nc3ccccc3F)o2)nnn1-c1ccc(F)cc1 | 3.56 µM (active)

Row | SMILES | Potency
21 | Nc1c(-c2nc(-c3cccs3)no2)nnn1-c1cccc(F)c1 | 0.318 µM (active)
22 | NC(=O)c1ccccc1NC(=O)c1ccc(-c2ccc(Br)cc2)o1 | 2.83 µM (active)
23 | COCC(=O)Nc1c(C(=O)Nc2ccc3c(c2)OCCO3)oc2ccccc12 | 0.449 µM (active)
24 | COc1ccc(-c2csc(NC(=O)COC(=O)c3ccc(Br)o3)n2)cc1 | 2.83 µM (active)
25 | Cc1ccc(-c2nsc(SCC(=O)Nc3ccc4c(c3)OCO4)n2)cc1 | 17.9 µM (active)
26 | COc1cccc(NC(=O)CSc2nnc(-c3cccs3)o2)c1 | 6.34 µM (active)
27 | Cc1ccc(-c2nc(NCc3ccco3)n(S(C)(=O)=O)n2)cc1 | 7.98 µM (active)
28 | COc1ccc(NCc2cccn2-c2nnc(N3CCC(C)CC3)s2)c(OC)c1 | 3.56 µM (active)
29 | COc1ccccc1C(=O)n1nc(-c2ccco2)nc1NCc1ccc(Cl)cc1 | 12.6 µM (active)
30 | CS(=O)(=O)n1nc(-c2ccc(Cl)cc2)nc1SCc1ccccc1 | 5.04 µM (active)
31 | O=C(CSc1nnc(-c2ccncc2)o1)Nc1nncs1 | inactive
32 | CCC(=O)n1nc(-c2cccnc2)nc1NCc1ccc(F)cc1 | inactive
33 | COc1ccc(-c2nc(SCc3ccccc3)n(S(C)(=O)=O)n2)cc1 | 10 µM (active)
34 | Nc1c(-c2nc(-c3ccncc3)no2)nnn1CC(=O)Nc1ccccc1 | inactive
35 | Cc1ccc(CNc2nc(-c3ccco3)nn2S(C)(=O)=O)cc1 | 4 µM (active)
36 | CSc1nsc(SCC(=O)Nc2ccc(F)cc2F)n1 | 7.98 µM (active)
37 | CCc1nonc1NC(=O)c1oc2ccccc2c1C | 7.98 µM (active)
38 | N#Cc1cc2cc3c(cc2nc1SCC(=O)N1CCOCC1)OCO3 | 1.13 µM (active)
39 | COc1ccccc1NC(=O)C/C(C)=N/NC(=O)c1ccccn1 | inactive
40 | c1ccc(C2=Nn3c(nnc3-c3cc(-c4ccccc4)n[nH]3)SC2)cc1 | inactive
